A short description of experiment [1]: qHTS assay for measurement of the activity of small molecule inhibitors on Zika virus induced Caspase-3 activity in human iPSC derived neural progenitor cells (hNPCs) (AID 1224857). Further: % of control where 0% means no effect; nearly all actives have a fitted effect of over 65% in size. A digest of the protocol:
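Values are percent inhibition of virus-induced caspase-3/7 signal, scaled between uninfected cells and ZIKV-infected cells. Infection used 2 FFU/cell for 6 h after 1 h compound exposure.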
(Quantitative high-throughput screening tests each substance at several concentrations.)

Experiment [2] can be described thus: qHTS assay for measurement of the activity of small molecule inhibitors on Zika virus induced Caspase-3 activity in human astrocytoma cells (AID 1224859).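 Further: plate controls were ZIKV-infected untreated cells for no effect and uninfected cells for full effect.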 A digest of the protocol:
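Compound added 1 h pre-infection; ZIKV 2 FFU/cell on SNB-19 cells, 6 h, 37 C/5% CO2. Caspase-Glo 3/7 luminescence; values as % inhibition of ZIKV-induced caspase activity.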

Experiment [3] can be described thus: Natriuretic polypeptide receptor (hNpr1) antagonism - Pilot counterscreen GloSensor control cell line (AID 1347045; calls by dose curve; further: potency means the concentration at half of the fitted maximal effect). A digest of the protocol:
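Cells were first seeded and incubated overnight at 37C, then loaded with 2% GloSensor substrate for 2 h. Compounds were added for 30 min at room temperature, followed by a baseline read, 50 uM SNP and a final read after 20 min.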

For experiment [4], the target named is Atrial natriuretic peptide receptor 1 (Homo sapiens) (UniProt P16066). Kind of experiment: Natriuretic polypeptide receptor (hNpr1) antagonism - Pilot screen (AID 1347049; calls by dose curve;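 further: HEK293 cells with hNpr1 and GloSensor cGMP luciferase stimulated by 0.1 nM hNppA; agonist-evoked cGMP luminescence read 20 min after hNppA addition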; further: potency means the concentration at half of the fitted maximal effect). A digest of the protocol: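 Receptor antagonism read as cGMP-dependent luminescence in hNpr1/pGS-40F HEK293 cells: pre-read after 30 min compound exposure, post-read 20 min after hNppA agonist at 0.1 nM final, all at room temperature, protected from light; A-71915 titration as control.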

Experiment [5] has as its target Atrial natriuretic peptide receptor 2 (Homo sapiens) (UniProt P20594). The experiment can be described thus: Natriuretic polypeptide receptor (hNpr2) antagonism - Pilot subtype selectivity assay (AID 1347050; calls by dose curve; further: potency means the concentration at half of the fitted maximal effect). A digest of the protocol:
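Antagonist mode: compounds (LOPAC1280, seven 1:5 dilutions) added 30 min before 1 nM hNppC stimulation of hNpr2-HEK293 cGMP-sensor cells; luminescence read before and 20 min after agonist at ambient temperature.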

A short description of experiment [6]: NS1 protein of Zika virus - qHTS assay to identify small molecule inhibitors in human HEK 293 cells (AID 1347053).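 Further: series mostly up to about 46 µM; plate controls were infected untreated cells for no effect and uninfected cells for full effect; nearly all actives have a fitted effect of over 55% in size.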 An outline of the steps: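 Readout was TR-FRET using paired anti-NS1 antibodies after 24 h infection of HEK 293 cells with ZIKV MR766 (MOI = 0.5). Compound preceded virus by 1 h; reduced signal reflects lower NS1 expression.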
The nature of experiment [7]: qHTS Assay for Identifying Gametocytocidal Compounds (AID 743244).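 Further: on the % scale 0 is the no-effect control and ±100 the full control effect; actives lower the fluorescent signal which means gametocytes are killed.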 Conditions: P. falciparum 3D7 stage III-V gametocytes, alamarBlue, 72 h; max response: active compounds read low. An outline of the steps:
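Stage III–V gametocytes of P. falciparum 3D7 were seeded at 20,000 cells/well onto pre-dispensed compounds. After 72 h, 37 °C, 5% CO2, alamarBlue was added for another 24 h.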

Structures are written as SMILES. A number with no mark means an inactive call. Results filed as inconclusive are left out. Activity calls are given as the source filed them. Unless noted, the call rests on the fitted dose curve; in most records, active means well fitted curve in the direction sought with a large enough effect; inconclusive means small, poorly fitted or top-dose-only effect, or another doubt; inactive means no such curve, though single readings can be large; an effect the other way counts as inactive or inconclusive.

Chain of Atrial natriuretic peptide receptor 2 (Homo sapiens) (P20594 whole entry, looked up): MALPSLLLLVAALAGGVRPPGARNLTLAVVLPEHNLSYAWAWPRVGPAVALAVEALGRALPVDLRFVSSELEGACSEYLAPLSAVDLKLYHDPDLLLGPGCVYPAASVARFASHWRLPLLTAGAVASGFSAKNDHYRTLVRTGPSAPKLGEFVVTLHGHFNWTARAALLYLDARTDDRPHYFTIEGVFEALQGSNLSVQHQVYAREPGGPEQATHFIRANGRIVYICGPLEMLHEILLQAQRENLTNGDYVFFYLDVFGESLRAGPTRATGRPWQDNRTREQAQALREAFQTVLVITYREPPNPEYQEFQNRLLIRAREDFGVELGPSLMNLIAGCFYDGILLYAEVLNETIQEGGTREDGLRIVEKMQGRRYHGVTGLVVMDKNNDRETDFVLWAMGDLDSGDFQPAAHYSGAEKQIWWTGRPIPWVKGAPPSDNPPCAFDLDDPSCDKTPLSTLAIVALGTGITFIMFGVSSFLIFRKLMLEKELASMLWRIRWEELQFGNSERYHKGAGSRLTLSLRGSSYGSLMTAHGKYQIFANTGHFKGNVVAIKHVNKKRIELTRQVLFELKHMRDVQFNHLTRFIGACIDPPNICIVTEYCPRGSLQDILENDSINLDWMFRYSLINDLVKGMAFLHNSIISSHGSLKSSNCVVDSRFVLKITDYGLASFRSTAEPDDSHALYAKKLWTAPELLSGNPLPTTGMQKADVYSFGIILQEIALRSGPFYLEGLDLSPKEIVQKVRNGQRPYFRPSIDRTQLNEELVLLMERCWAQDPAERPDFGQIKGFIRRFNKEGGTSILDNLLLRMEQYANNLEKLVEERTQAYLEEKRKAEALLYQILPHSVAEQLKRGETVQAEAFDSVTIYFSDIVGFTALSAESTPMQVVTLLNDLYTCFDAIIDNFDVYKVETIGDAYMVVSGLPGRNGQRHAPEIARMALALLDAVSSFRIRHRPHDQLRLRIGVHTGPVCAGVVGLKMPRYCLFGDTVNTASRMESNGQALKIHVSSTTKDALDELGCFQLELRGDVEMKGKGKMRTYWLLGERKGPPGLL
Chain of Atrial natriuretic peptide receptor 1 (Homo sapiens) (P16066 whole entry, looked up): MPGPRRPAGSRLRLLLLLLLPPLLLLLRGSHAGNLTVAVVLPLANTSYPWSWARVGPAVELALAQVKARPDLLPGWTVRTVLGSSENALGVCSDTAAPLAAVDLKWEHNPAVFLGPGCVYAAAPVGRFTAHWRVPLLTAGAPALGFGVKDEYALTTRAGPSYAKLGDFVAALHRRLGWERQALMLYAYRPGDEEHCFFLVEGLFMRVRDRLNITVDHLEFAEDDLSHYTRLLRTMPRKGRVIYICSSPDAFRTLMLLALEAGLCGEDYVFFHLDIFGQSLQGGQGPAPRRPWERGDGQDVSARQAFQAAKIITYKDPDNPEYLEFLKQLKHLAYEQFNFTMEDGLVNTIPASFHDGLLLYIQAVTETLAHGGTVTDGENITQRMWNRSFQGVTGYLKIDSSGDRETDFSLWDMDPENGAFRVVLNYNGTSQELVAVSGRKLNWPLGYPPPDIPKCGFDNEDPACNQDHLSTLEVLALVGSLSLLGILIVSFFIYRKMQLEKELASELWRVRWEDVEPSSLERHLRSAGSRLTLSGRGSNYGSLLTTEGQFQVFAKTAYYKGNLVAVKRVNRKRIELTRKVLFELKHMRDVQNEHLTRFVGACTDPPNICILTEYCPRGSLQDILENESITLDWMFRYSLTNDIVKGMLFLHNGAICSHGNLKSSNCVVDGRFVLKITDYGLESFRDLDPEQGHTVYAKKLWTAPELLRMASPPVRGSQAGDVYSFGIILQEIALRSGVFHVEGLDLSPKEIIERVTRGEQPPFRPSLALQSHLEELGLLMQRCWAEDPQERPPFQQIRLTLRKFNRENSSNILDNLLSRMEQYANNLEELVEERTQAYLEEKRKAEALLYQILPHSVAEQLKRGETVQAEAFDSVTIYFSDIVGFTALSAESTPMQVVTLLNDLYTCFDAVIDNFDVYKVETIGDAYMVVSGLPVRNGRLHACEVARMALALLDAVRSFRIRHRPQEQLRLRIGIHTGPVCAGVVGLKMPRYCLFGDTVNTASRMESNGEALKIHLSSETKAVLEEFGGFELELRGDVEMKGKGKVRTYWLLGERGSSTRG

For `CC(C)(C)c1cc(C=C(C#N)C#N)cc(C(C)(C)C)c1O`, in experiment [1], the Potency result was “inactive”. Further, in experiment [2], the result was inactive. Further, the Potency in experiment [3] was 131 nM (active); in experiment [4], 301 nM (active); in experiment [5], 414 nM (active).
In the case of `Nc1ncnc2c1ncn2[C@@H]1O[C@H](COP(=O)(O)CP(=O)(O)OP(=O)(O)O)C(O)[C@H]1O` (stereo not given in full), the Potency result in experiment [1] was “inactive”.
As to `CC(N)Cc1c[nH]c2ccc(O)cc12` (stereo not given), the Potency result in experiment [1], in experiment [3], in experiment [4] and in experiment [5] was “inactive” in each case. In addition, the outcome in experiment [2] and in experiment [6] was inactive.
As to `O=S1(=O)N(CCN2CC=C(c3c[nH]c4cc(F)ccc34)CC2)c2cccc3c2N1CCC3`, the Potency entry in experiment [1], in experiment [3], in experiment [4] and in experiment [5] was “inactive” throughout. Moreover, the result in experiment [2] and in experiment [6] was inactive.
As for `CN1CCc2cccc(Cl)c2CC1`, the max response in experiment [7] is 33.5%. In addition, the Potency result in experiment [1], in experiment [3], in experiment [4] and in experiment [5] was “inactive” throughout. In addition, the result in experiment [2] and in experiment [6] was inactive.
For `O=C1/C(=C/c2ccccc2)C[C@@]2(O)[C@H]3Cc4ccc(O)c5c4[C@@]2(CCN3CC2CC2)[C@H]1O5`, in experiment [1], the Potency result was “inactive”.
On to `NC(CCCCCP(=O)(O)O)C(=O)O` (stereo not given), for which the max response in experiment [7] was -2.34%. For the same compound, the Potency entry in experiment [1], in experiment [3], in experiment [4] and in experiment [5] was “inactive” in each case. Also, the result in experiment [2] and in experiment [6] was inactive.
With `CCCN(CCC)[C@H]1CCc2c(F)ccc(O)c2C1`, the Potency entry in experiment [1], in experiment [3], in experiment [4] and in experiment [5] was “inactive” in each case. The compound was classed as inactive in experiment [2] and in experiment [6].
Take `O=C1CC[C@@]2(O)C3Cc4ccc(O)c5c4C2(CCN3CC2CC2)[C@H]1O5` (stereo not given in full): in experiment [7], the max response is 16.9%. The Potency result in experiment [1], in experiment [3], in experiment [4] and in experiment [5] was “inactive” throughout. In addition, the outcome in experiment [2] and in experiment [6] was inactive.
As for `C[C@H](Cc1ccc2c(c1)OC(C(=O)O)(C(=O)O)O2)NC[C@H](O)c1cccc(Cl)c1`, the max response in experiment [7] was 13.1%. In addition, the Potency result in experiment [1], in experiment [3], in experiment [4] and in experiment [5] was “inactive” throughout. For the same compound, the compound was classed as inactive in experiment [2] and in experiment [6].
Take `OCc1cnc[nH]1`: the max response in experiment [7] is 26.7%. In addition, the Potency result in experiment [1], in experiment [3], in experiment [4] and in experiment [5] was “inactive” each time. The result in experiment [2] and in experiment [6] was inactive.
Turning to `CCCC[N+]1(C)C2CC(OC(=O)[C@H](CO)c3ccccc3)CC1C1OC12` (stereo not given in full), the Potency result in experiment [1], in experiment [3], in experiment [4] and in experiment [5] was “inactive” each time. In addition, the call in experiment [2] and in experiment [6] was inactive.
For `CN1CCc2cc(O)cc3c2[C@H]1Cc1ccc(O)c(O)c1-3`, the Potency result in experiment [1], in experiment [3], in experiment [4] and in experiment [5] was “inactive” throughout. Besides, the compound was called inactive in experiment [2] and in experiment [6].
On to `Cc1[nH]c2ccc(O)cc2c1CCN`, for which the Potency result in experiment [1], in experiment [3], in experiment [4] and in experiment [5] was “inactive” each time. In addition, the outcome in experiment [2] and in experiment [6] was inactive.
For the compound `CCNC(=O)[C@H]1O[C@@H](n2cnc3c(N)ncnc32)[C@H](O)C1O` (stereo not given in full), in experiment [1], the Potency result is “inactive”.
Regarding `NCC(CP(=O)(O)O)c1ccc(Cl)cc1` (stereo not given), in experiment [7], the max response was 18.6%. For the same compound, the Potency entry in experiment [1], in experiment [3], in experiment [4] and in experiment [5] was “inactive” in each case. Moreover, the result in experiment [2] and in experiment [6] was inactive.
In the case of `Clc1cc(I)cc(Cl)c1NC1=NCCN1`, the max response in experiment [7] is 44.8%. Moreover, the Potency entry in experiment [1], in experiment [3], in experiment [4] and in experiment [5] was “inactive” throughout. Besides, the call in experiment [2] and in experiment [6] was inactive.
As to `NC(N)=NOCC[C@H](N)C(=O)O`, the Potency entry in experiment [1], in experiment [3], in experiment [4] and in experiment [5] was “inactive” in each case. In experiment [2], the call was inactive.
As to `C[N+](C)(C)CCOC(=O)CBr`, the Potency entry in experiment [1], in experiment [3], in experiment [4] and in experiment [5] was “inactive” in each case. Moreover, the call in experiment [2] and in experiment [6] was inactive.
With `O=[N+]([O-])c1ccc2nc(N3CCNCC3)ccc2c1`, the Potency entry in experiment [1], in experiment [3], in experiment [4] and in experiment [5] was “inactive” throughout. The outcome in experiment [2] and in experiment [6] was inactive.
As to `CC(C)NP(=O)(NC(C)C)OP(=O)(NC(C)C)NC(C)C`, the Potency entry in experiment [1], in experiment [3], in experiment [4] and in experiment [5] was “inactive” in each case. In addition, the result in experiment [2] and in experiment [6] was inactive.
As for `OC1CCCCC1N1CCC(c2ccccc2)CC1` (stereo not given), the Potency result in experiment [1], in experiment [3], in experiment [4] and in experiment [5] was “inactive” each time. Also, the outcome in experiment [2] and in experiment [6] was inactive.
Regarding `CC(C)(C)c1o[nH]c(=O)c1CC(N)C(=O)O` (stereo not given), in experiment [7], the max response was 2.4%. Further, the Potency result in experiment [1], in experiment [3], in experiment [4] and in experiment [5] was “inactive” each time. The call in experiment [2] and in experiment [6] was inactive.
On to `CC(C)CC(NP(=O)(O)O[C@@H]1O[C@@H](C)[C@H](O)[C@@H](O)[C@H]1O)C(=O)NC(Cc1c[nH]c2ccccc12)C(=O)O` (stereo not given in full), for which the Potency result in experiment [1] is “inactive”.
On to `CCCN1CCC[C@@H](c2cccc(O)c2)C1`, for which the max response in experiment [7] was 21.7%. Further, the Potency entry in experiment [1], in experiment [3], in experiment [4] and in experiment [5] was “inactive” each time. Further, the result in experiment [2] and in experiment [6] was inactive.
As to `CCN1C[C@@]2(COC)C3[C@@H](OC)C4[C@H]1C3([C@@H]1C[C@@]3(O)[C@H](OC(=O)c5ccccc5)[C@@H]1[C@]4(OC(C)=O)[C@@H](O)[C@@H]3OC)[C@H](OC)C[C@H]2O`, in experiment [1], the Potency entry was “inactive”.
As to `NCC(O)c1cc(O)c(O)cc1F` (stereo not given), the max response in experiment [7] was 20.1%. The Potency entry in experiment [1], in experiment [3], in experiment [4] and in experiment [5] was “inactive” throughout. Further, the call in experiment [2] and in experiment [6] was inactive.
As to `CC1OC1P(=O)(O)O` (stereo not given), in experiment [1], the Potency entry is “inactive”.
On to `CC(N)c1cccc(Cl)c1Cl` (stereo not given), for which the Potency entry in experiment [1], in experiment [3], in experiment [4] and in experiment [5] was “inactive” throughout. Also, the call in experiment [2] and in experiment [6] was inactive.
Turning to `C[N+]1(C)CCC(OC(=O)C(c2ccccc2)c2ccccc2)CC1`, the Potency entry in experiment [1] is “inactive”.
In the case of `Cc1cc([C@@H]2CCCN2C)on1`, the Potency entry in experiment [1], in experiment [3], in experiment [4] and in experiment [5] was “inactive” throughout. The outcome in experiment [2] and in experiment [6] was inactive.
On to `CC(C)(O)[C@@H]1[C@H]2OC(=O)[C@@H]1[C@]1(O)C[C@H]3O[C@]34C(=O)O[C@H]2[C@]14C` (tested in a mixture with another compound), for which the Potency result in experiment [1] was “inactive”.
As to `NC(=O)c1cc(N2CC2)c([N+](=O)[O-])cc1[N+](=O)[O-]`, the max response in experiment [7] is 5.78%. Also, the Potency result in experiment [1], in experiment [3], in experiment [4] and in experiment [5] was “inactive” throughout. The compound was classed as inactive in experiment [2] and in experiment [6].
With `NCCCP(=O)(O)O`, in experiment [7], the max response is -9.88%. Moreover, the Potency result in experiment [1], in experiment [3], in experiment [4] and in experiment [5] was “inactive” each time. In addition, the call in experiment [2] and in experiment [6] was inactive.
As to `c1ccc2c(N3CCNCC3)cccc2c1`, the Potency result in experiment [1], in experiment [3], in experiment [4] and in experiment [5] was “inactive” throughout. Further, the outcome in experiment [2] and in experiment [6] was inactive.

The values are drawn from PubChem BioAssay (NCATS).
